Experimental data as given in PubChem BioAssay AID693 (University of Pittsburgh Molecular Library Screening Center, 2007).
Out of some 97,000 compounds screened, about 130 (0.13%) were called active. The entries come from a sample that favours actives as a whole. Unmarked numbers belong to inactive results. Cut-off read from the data, not from the text of the source: active = inhibition above about 34% (passing the limit was not always enough); inactive = the rest.

Molecular target: Serine/threonine-protein kinase PLK1 (Homo sapiens) (UniProt P53350)
Test: Plk1 polo box domain binding inhibitors, primary screen, biochemical, fluorescence polarization (AID 693)
Settings: Plk1 PBD phosphopeptide binding, active compounds read high,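 tested at about 20 µM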

Serine/threonine-protein kinase PLK1 (Homo sapiens), sequence (P53350 whole entry, looked up, the tested form may be a part): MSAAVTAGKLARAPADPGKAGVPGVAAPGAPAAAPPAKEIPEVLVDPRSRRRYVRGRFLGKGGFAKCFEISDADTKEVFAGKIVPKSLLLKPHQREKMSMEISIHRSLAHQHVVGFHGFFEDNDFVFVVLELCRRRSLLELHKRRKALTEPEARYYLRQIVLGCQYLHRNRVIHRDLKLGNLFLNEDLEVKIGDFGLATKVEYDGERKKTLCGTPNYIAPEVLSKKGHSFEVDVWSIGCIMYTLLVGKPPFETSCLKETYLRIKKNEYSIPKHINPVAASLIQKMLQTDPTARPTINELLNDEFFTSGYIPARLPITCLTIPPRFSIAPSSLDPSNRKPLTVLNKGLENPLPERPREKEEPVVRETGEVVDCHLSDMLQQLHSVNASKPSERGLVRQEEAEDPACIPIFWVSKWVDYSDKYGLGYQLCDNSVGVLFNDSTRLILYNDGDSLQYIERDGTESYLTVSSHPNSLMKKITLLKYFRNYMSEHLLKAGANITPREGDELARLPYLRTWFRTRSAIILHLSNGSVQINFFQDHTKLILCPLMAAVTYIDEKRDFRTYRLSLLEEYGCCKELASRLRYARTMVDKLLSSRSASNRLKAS

Structure (SMILES)	inhibition
O=C(CCCn1c(SCC(=O)c2ccccc2)nc2ccccc2c1=O)NCC1CCCO1 (centres undefined)	8.37%
N#CC1=C(N)N(c2ccc(F)cc2)C(=O)C1	5.37%
COCCCNCC(=O)Nc1sc(C)c(C)c1C(=O)OC	-27.8%
CC(C)(C)C(=O)Nc1ccc(C(=O)N/N=C/c2ccccc2OC(=O)c2ccc(Cl)cc2Cl)cc1	44.2%
COCc1cc(C)nc2sc(C(=O)NC3CCCCC3)c(N)c12	-36.6%
O=C1CC(C(F)(F)C(F)(F)C(F)(F)C(F)(F)F)=Nc2ccccc2N1	5.5%
CCCn1nnnc1NC(=O)COc1ccc(Cl)cc1C	12.8%
CCCCNC(=O)c1onc(CSc2cccc(OC)c2)c1C(=O)O	25.6%
CC1(C)CC(=O)C=C(NCc2ccncc2)C1	41.4% (active)
CS(=O)(=O)N(CC(=O)N1CCN(c2ccc(F)cc2)CC1)C1CCCCC1	-6.27%
CCOC(=O)CNC(=O)CSc1nc2cccnc2n1CC	7.16%
CNC(=O)/C(=C\C=C\c1ccccc1)NC(=O)c1ccc([N+](=O)[O-])cc1	-9.26%
CCCCOc1ccc(N(CC(=O)NCC2CCCO2)C(=O)CCC(=O)Nc2cc(C)ccn2)cc1 (centres undefined)	-5.72%
Nc1ccccc1SCc1cc([N+](=O)[O-])cc2c1OCOC2	17.1%
O=C(c1ccco1)N1CCN(C(=O)C2CCCN(S(=O)(=O)c3cccc4nsnc34)C2)CC1 (centres undefined)	-29.8%
O=C(CSCc1ccccc1Cl)NNC(=O)c1ccccc1	-5.03%
CC1CCN(C(=O)c2cc3nc(C4CC4)cc(C(F)(F)F)n3n2)CC1	-4.74%
CCNc1nc(NC(C)C)nc(OCCOC(=O)c2ccccc2)n1	-7.64%
CC(C)OC(=O)CN1C(=O)C(=O)c2ccccc21	-13.6%
COCCOC(=O)c1sc(=S)n(CCOC)c1N	-9.37%
COc1ccc(CN(CC(=O)NC2CCCC2)C(=O)CCC(=O)Nc2cc(C)on2)cc1	4.15%
Cc1nn(Cc2ccccc2)c2c1C(c1ccccc1)C(C#N)=C(N)O2 (centres undefined)	17%
C/C(=N\NC(=O)c1ccc(C)cc1)C1C(=O)c2ccccc2C1=O	-15.6%
COc1ccc(S(=O)(=O)NCc2ccc(C(=O)N(C)Cc3ccco3)cc2)cc1	-4.97%
CC(=O)NS(=O)(=O)c1ccc(NC(=O)/C=C/c2ccccc2Cl)cc1	18.9%

Structure (SMILES)	inhibition
COc1ccc(OC)c(-n2nnnc2SCC(=O)Nc2cc(C)ccc2OC)c1	-6.45%
Cc1ccc(C2NC(=S)NC3=C2N2CCC3CC2)cc1 (centres undefined)	3.93%
CCN(CC)CCN1C(=O)C(=O)/C(=C(/O)c2cnn(-c3ccccc3)c2C)C1c1cccs1 (centres undefined)	-7.79%
COc1ccc(C(=O)Nc2nc(-c3ccc(OC)cc3)c(-c3ccc([N+](=O)[O-])cc3)s2)cc1	-2.13%
Cc1nc(-c2ccccc2)sc1-c1nc(-c2ccccc2)ncc1S(=O)(=O)c1ccccc1	-7.34%
Cn1c(Cn2nnc3ccccc32)nnc1SCC(=O)c1ccccc1F	-16.2%
O=C(Nc1ccc2sc3ccccc3c(=O)c2c1)c1ccccc1Cl	6.33%
COc1cc(OC)c(/C=N/NC(=O)c2ccc([N+](=O)[O-])cc2)cc1Br	-6.93%
CN(C)c1ccnc(Oc2ccc(F)cc2)c1C#N	-3.95%
O=C(N/N=C/c1ccsc1)c1cc(O)cc(O)c1	-12.8%
O=C(CCc1ccccc1)NCc1cccnc1	22.9%
CCOC(=O)c1cc2n(c1N)-c1ccccc1C2=O	45.1% (active)
COc1ccccc1-c1n[nH]c2c1[C@H](C)CC[C@H]2C(C)C	-16.8%
CCCC(O)(c1ccc(OC)cc1)C(CN(C)C)c1ccccc1 (centres undefined)	3.1%
O=C(CNS(=O)(=O)c1ccc(Br)s1)N1CCN(C(=O)c2ccco2)CC1	-13%
CC(=O)Nc1ccccc1OC(=O)N1CCOCC1	7.14%
CC(=O)c1sc(NC(=O)c2cccc3ccccc23)nc1C	-23.4%
CCOC(=O)N1CCN(C(=O)COc2ccc(Cl)cc2C)CC1	-13.2%
COc1ccc(C2CC(=O)Nc3cc(C)c(C)cc32)c(OC)c1OC (centres undefined)	3.42%
Cc1ccc(NC(=O)Nc2ccc3oc(C)nc3c2)cc1	8.59%
COC(=O)c1c(-c2cccs2)csc1NC(=O)CSc1ncnc2sc(C)c(C)c12	-2.76%
CCCc1ccc(OCc2ccc(C(=O)N/N=C/c3cccc([N+](=O)[O-])c3)o2)c(OC)c1	-2.94%
Cc1nc2c(-c3ccc(F)cc3)c(C)nn2c(C)c1CCC(=O)NCc1ccco1	2.38%
CCC(c1nnnn1C(C)(C)C)N(Cc1cc2cccc(C)c2n2nnnc12)C1CCCC1 (centres undefined)	-13.2%
